Measured values as given in PMC6919601, “Identification of Plasmodium dipeptidyl aminopeptidase allosteric inhibitors by high throughput screening” (PLoS ONE, 2019).
Screen size: about 110,000 compounds; about 230 (0.21%) showed an effect of 50% or more. Only a selection was taken, and strong results are over-represented in it overall.

Target: DPAP1 (Plasmodium falciparum, UniProt Q8IIJ9)
Assay: primary screen, percent inhibition; read by cleavage of a fluorogenic dipeptide substrate; higher = more effect of the substance
Set-up: species or system P. falciparum D10 trophozoite lysates; single well
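Further: 30 min substrate incubation versus DMSO and 10 µM JCP410 controls.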

Sequence of DPAP1 (Q8IIJ9 whole entry, looked up): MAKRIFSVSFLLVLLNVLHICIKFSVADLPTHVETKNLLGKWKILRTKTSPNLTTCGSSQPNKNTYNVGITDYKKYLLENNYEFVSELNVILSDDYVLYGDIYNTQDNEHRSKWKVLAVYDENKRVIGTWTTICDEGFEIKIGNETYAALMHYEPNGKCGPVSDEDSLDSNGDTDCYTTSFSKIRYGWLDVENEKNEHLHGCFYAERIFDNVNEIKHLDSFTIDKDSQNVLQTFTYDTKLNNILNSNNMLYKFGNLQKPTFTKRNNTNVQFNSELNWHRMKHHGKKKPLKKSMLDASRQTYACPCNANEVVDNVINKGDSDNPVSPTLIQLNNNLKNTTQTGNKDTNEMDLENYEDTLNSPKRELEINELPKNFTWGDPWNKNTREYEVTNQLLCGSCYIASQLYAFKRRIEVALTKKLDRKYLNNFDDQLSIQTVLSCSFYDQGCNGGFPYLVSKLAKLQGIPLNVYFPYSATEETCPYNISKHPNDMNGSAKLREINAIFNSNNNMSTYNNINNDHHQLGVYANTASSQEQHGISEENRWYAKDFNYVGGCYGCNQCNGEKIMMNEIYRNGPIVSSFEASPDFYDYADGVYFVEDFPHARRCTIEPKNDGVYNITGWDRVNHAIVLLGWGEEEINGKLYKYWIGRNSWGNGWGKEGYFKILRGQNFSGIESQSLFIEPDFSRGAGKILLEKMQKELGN

Point of comparison: `CCn1c(C(=O)NCc2ccccn2)cc2oc3ccccc3c21`, “% Inhibition @ 10 uM” value -3.96%. Against it:
- Cc1ccc(OCCNC(=O)Cn2cnc3c(=O)n(C)c(=O)n(C)c32)cc1C — lower, -9.26%
- COc1cc(C2NCCc3c2[nH]c2ccccc32)ccc1OC(C)C (stereo not drawn) — higher, 1.02%
- CC1CCN(C(=O)Cn2cnc3c(nnn3Cc3ccccc3F)c2=O)CC1 — higher, 24%
- O=C(CNS(=O)(=O)c1ccc(Br)s1)N1CC=C(c2ccccc2)CC1 — higher, 3.27%
- O=C(NC1CCCC1)c1ccc(Cl)c([N+](=O)[O-])c1 — lower, -4.91%
- O=C(Nc1cnn(Cc2ccccc2)c1)C1CCCC1 — higher, -1.78%
- Cc1cc(-c2ccc([N+](=O)[O-])cc2)nc2ccc3ccccc3c12 — higher, -0.239%
- Cc1cc(-c2ccc(N)cc2)nc2ccc3ccccc3c12 — higher, 52.7%
- Cc1cc(-c2ccc(O)cc2)nc2ccc3ccccc3c12 — higher, -1.97%
- OC1CCCN(Cc2ccc(OC(F)(F)F)cc2)C1 (stereo not drawn) — higher, 1.62%
- Cc1cccc(C)c1-n1c(C)cc(/C=C2\NC(=O)NC2=O)c1C — higher, 4.83%
- CCc1nnc(NC(=O)CSc2nc(-c3cccs3)cc(C(F)(F)F)c2C#N)s1 — higher, 9.42%
- CCc1nnc(NC(=O)CSc2nc(N)nc(SC)c2C#N)s1 — higher, -1.68%
- CCc1nnc(NC(=O)CSc2nc(C(F)(F)F)cc(C)c2C#N)s1 — higher, 59.2%
- COC(=O)C1=NNC2C(=O)N(Cc3ccccc3)C(=O)C12 (stereo not drawn) — higher, -0.13%
- CC(C(=O)O)c1cc(C(=O)c2ccccc2)sc1-c1ccccc1 (stereo not drawn) — higher, 6.08%
- CCOc1ccccc1C(=O)Nc1ccc(C(C)=O)cc1 — lower, -7.23%
- CCCOc1ccc(C(=O)CCNC(Cc2c[nH]c3ccccc23)C(=O)O)cc1 (stereo not drawn) — higher, 81.9%
- CC(C)CCOc1ccc(C(=O)CCNC(CC(C)C)C(=O)O)cc1 (stereo not drawn) — higher, 30.1%
- O=C(COc1ccccc1)NC(Cc1c[nH]c2ccccc12)C(=O)O (stereo not drawn) — higher, 10.2%
- CC[C@H](C)[C@H](NC(=O)Cc1ccncc1)C(=O)N[C@@H](CCc1ccccc1)C(=O)CO — lower, -4.17%
- CCN(C(=O)c1ccco1)c1nc(-c2ccccc2)cs1 — higher, 72.9%
- CCCN(C(=O)c1ccco1)c1nc(-c2cccc(Cl)c2)cs1 — higher, 11.9%
- CCN(C(=O)CCc1ccccc1)c1nc(-c2ccccc2)cs1 — higher, -0.426%
- CCOC(=O)C1=CN(C)C=C(C(=O)OCC)C1c1ccc(C(C)C)cc1 — higher, -1.48%
- Cc1cc(C)c(S(=O)(=O)N2CCCc3ccccc32)c(C)c1 — higher, 1.83%
- Cc1ccc(-n2nc(C)c3c(C)c(CCC(=O)NCC4CCCO4)c(C)nc32)cc1 (stereo not drawn) — higher, 0.953%
- CCOc1ccc(/C=C2/C=C(c3ccc(C)cc3)OC2=O)cc1OC — higher, 1.84%
- CCOc1ccc(N2C(=O)C3C(C(C)=O)=NN(c4ccccc4Cl)C3C2=O)cc1 (stereo not drawn) — higher, -0.0619%
- O=C1c2cccc3cccc(c23)C(=O)N1O — higher, 13.1%
- O=C1NC(=O)c2cccc3cccc1c23 — lower, -4.51%
- O=C1C(Sc2ccccc2)=C(O)c2cccc3cccc1c23 — higher, 68.7%
- CC(C)Oc1ccc(C(=O)CCNC(C(=O)O)C(C)C)cc1 (stereo not drawn) — higher, 59.7%
- COc1ccc(C(=O)CCNC(C)C(=O)O)cc1 (stereo not drawn) — higher, 5.85%
- CCOc1ccc(C(=O)CCNC(CC(=O)O)C(=O)O)cc1 (stereo not drawn) — higher, 42.3%
- CCC(C)C(NCCC(=O)c1ccc(Br)cc1)C(=O)O (stereo not drawn) — lower, -7.23%
- CCCOc1ccc(C(=O)CCNC(C(=O)O)C(C)C)cc1 (stereo not drawn) — higher, 2.8%
- CCOc1ccc(C(=O)CCNC(C(=O)O)C(C)CC)cc1 (stereo not drawn) — higher, 71%
- CCC(Oc1ccccc1)C(=O)Nc1ncccc1Cl (stereo not drawn) — higher, -3.75%
- COc1ccccc1NC(=O)/C=C\C(=O)O — higher, 1.63%
- CCCN(CCC)CCNC(=O)c1cn(C)c(=O)c2cc(OC)c(OC)cc12 — higher, -2.49%
- CC(NC(=O)c1cccs1)c1cc2c(cc1Cl)OCCCO2 (stereo not drawn) — higher, -1.28%
- Cc1nn(-c2ccccc2)c2sc(-c3nnc(S)o3)cc12 — higher, 64.9%
- COC(=O)c1cc2c(C)nn(-c3ccccc3)c2s1 — higher, 4.7%
- Cc1nn(-c2ccccc2)c2sc(C(N)=O)cc12 — higher, 6.83%
- COc1ccccc1NC(=O)c1cc(OC)c(OC)c(OC)c1 — lower, -5.67%
- Cc1ccc(-c2nc3c4ccccc4nc(S)n3n2)cc1 — lower, -7.62%
